TPT1 inhibitor: blocks Candida albicans tRNA 2'-phosphotransferase | recombinant caTPT1, FP RNA substrate dephosphorylation | inhibition, % at 5 µM | 300,000 tested, 0.81% active;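 active means inhibition above the mean of all tested compounds plus 3 SD, set per screening campaign, cut at about 24% in these data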;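 further: plate controls were DMSO alone for no effect and ferristatin control at 100 nM for full effect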
IDE cell activ: IDE (human) activation, cell-based; HEK cells, FAbeta-B cleavage, fluorescence polarization; 0% vehicle, 100% cell-free pure enzyme wells; P14735; 340,000 tested, 0.073% active; activation, % at 5.96 µM;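 active means activation above the mean of all tested compounds plus 3 SD, set per screening campaign, cut at about 17% in these data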
Target sequence (P14735 whole entry, looked up): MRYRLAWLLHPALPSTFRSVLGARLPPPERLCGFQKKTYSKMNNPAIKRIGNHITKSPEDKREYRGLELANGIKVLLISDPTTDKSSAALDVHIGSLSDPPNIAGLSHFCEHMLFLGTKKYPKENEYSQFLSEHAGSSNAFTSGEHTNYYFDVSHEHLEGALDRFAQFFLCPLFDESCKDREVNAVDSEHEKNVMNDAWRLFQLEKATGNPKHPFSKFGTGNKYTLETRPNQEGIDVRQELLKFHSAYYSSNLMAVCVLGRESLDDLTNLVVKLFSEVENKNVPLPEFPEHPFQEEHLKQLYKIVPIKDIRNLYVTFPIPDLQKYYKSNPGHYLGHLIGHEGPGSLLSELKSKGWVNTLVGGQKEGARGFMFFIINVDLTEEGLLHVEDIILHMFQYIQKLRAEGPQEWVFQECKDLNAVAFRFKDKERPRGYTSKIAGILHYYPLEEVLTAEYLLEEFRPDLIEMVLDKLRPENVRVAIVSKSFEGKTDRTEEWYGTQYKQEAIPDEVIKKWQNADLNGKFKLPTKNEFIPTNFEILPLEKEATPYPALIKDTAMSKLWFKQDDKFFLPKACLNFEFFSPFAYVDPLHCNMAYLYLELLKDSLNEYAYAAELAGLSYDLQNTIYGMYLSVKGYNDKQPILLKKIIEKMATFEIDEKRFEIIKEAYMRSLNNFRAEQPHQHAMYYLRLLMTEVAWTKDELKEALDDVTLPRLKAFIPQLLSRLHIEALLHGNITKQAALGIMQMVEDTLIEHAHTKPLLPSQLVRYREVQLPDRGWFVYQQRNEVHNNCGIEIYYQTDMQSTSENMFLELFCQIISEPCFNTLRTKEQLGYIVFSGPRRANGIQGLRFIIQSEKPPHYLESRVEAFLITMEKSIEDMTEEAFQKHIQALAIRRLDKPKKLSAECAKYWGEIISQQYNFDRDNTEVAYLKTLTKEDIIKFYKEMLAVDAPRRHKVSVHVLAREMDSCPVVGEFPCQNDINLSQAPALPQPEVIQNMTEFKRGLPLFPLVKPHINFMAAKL
IDE inh: inhibitors of human insulin-degrading enzyme in cells; AID 434962; 320,000 tested, 0.41% active; HEK cells, FAbetaB cleavage, fluorescence polarization; inhibition, % at 5.59 µM;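 active means percent inhibition above the average of all tested compounds plus 3 SD, set per screening campaign, cut at about 16% in these data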;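 further: IDE supplied by intact live HEK cells; FP after avidin binding of uncleaved biotin substrate so inhibition keeps polarization high; 0% = DMSO wells and 100% = 60 µM reference IDE inhibitor Ii1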
CRFBP-R2 block: CRF-BP/CRF-R2 complex antagonism. HEK293 CRF-R2/CRF-BP, CRF-induced calcium fluorescence. inhibition, % at 11.8 µM. 350,000 tested, 0.59% active;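 active means inhibition of the ligand-induced calcium signal above about 50% at the single tested concentration, limit read from the data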
Myeloid diff 2: compounds promoting myeloid differentiation. ER-HoxA9 myeloid progenitors, lysozyme-GFP differentiation, flow cytometry. calls only at 10 µM. 360,000 tested, 1% active;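 active means normalized GFP-positive differentiation at or above the plate's own cutoff, the solvent-only control mean plus 3 SD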;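 further: cells exposed to compound for four days before flow analysis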
CRFBP-R2 agonist: agonists of human CRF-binding protein/CRF-R2 receptor complex. HEK293 CRF-R2/CRF-BP, calcium dye fluorescence (FLIPR); percent of saturating CRF peptide response. activation, % at 13.2 µM. 350,000 tested, 0.46% active. AID 588473;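 active means activation of at least 50%, plus an integration ratio under a set limit after plate pattern correction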;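 further: plate controls were neutral control wells without compound for no effect and CRF at EC100 for full effect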
caTPT1 confirm: TPT1 (C. albicans) inhibition, confirmation. shares compounds with TPT1 inhibitor. recombinant caTPT1, fluorescence polarization, RNase T1 coupled. inhibition, % at 5 µM. 2,400 tested, 74% active;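 active means inhibition above the primary screen limit, the mean inhibition of all tested compounds plus 3 SD, cut at about 25% in these data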
RNase T1 inh: counter-screen for TPT1 inhibitors: inhibitors of Aspergillus oryzae RNase T1; shares compounds with TPT1 inhibitor; RNase T1 cleavage, fluorescence polarization, 1536-well; inhibition, % at 5 µM; 2,400 tested, 83% active; AID 2153;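 active means inhibition above the solvent-only control well mean plus 3 SD, limit set per screening run, cut at about 23% in these data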;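 further: plate controls were DMSO wells with enzyme for no effect and wells without RNase T1 for full effect; inhibitors block cleavage so intact labeled substrate keeps polarization high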
* marks the source's active call; other numbers are inactive results; i = inactive; ? = inconclusive; . = no result shown; + = active, no number. Compounds with a hit are over-represented: about 2.6% of the library has one in this group of screens.

SMILES | TPT1 inhibitor | IDE cell activ | IDE inh | CRFBP-R2 block | Myeloid diff 2 | CRFBP-R2 agonist | caTPT1 confirm | RNase T1 inh
COCCn1c(SCC(=O)NN2C(=O)NC(C)(c3ccccc3)C2=O)nnc1-c1ccncc1 (stereo not given) | . | 2.7 | -1.6 | -10.8 | i | 0.3 | . | .
Cn1cccc1/C=C1\SC(=S)N(NC(=O)c2ccccc2)C1=O | 88.5* | -5.8 | 11.2 | -3.1 | i | 3.5 | 91.2* | 111.4*
CC1(C(=O)Nc2ccccc2F)CCN1C(=O)Cc1ccc(-c2ccccc2)cc1 (stereo not given) | . | . | . | . | i | . | . | .
CSc1nsc(/C=C/Nc2ccc(C)cc2)c1C#N | 30.9* | -1.9 | -1.6 | -16.9 | + | -0.1 | 50.5* | 59.0*
O=C(/C=C/[C@H]1O[C@@H](n2ccc(=O)[nH]c2=O)[C@H](O)[C@@H]1O)NCc1cccs1 | . | . | . | . | i | . | . | .
CCOC1=C2[C@@H](CN(S(=O)(=O)c3ccc(C)cc3)[C@H]2c2cccs2)[C@H]2C(=O)N(c3ccccc3)C(=O)[C@H]2C1 | . | . | . | . | i | . | . | .
O=C(N/N=C/c1sc(N2CCOCC2)nc1-c1ccccc1)c1ccccc1Cl | -2.5 | 1.9 | 0.8 | 27.4 | i | -1.9 | . | .
Nc1ccc2c(c1)N1CCN=C1S2 | -1.1 | 2.5 | 0.5 | 6.3 | i | -0.7 | . | .
Cn1cccc1/C=C1\SC(=S)N(NC(=O)c2cccc(Cl)c2)C1=O | 86.0* | -5.3 | -2.0 | 9.3 | i | 1.5 | 97.6* | 110.5*
CCCc1nc2cc3c(cc2[nH]1)n(C)c(=O)n3C | -4.5 | 4.2 | -1.1 | 15.8 | i | -0.2 | . | .
Cc1ccc(S(=O)(=O)N2[C@H](CC(=O)c3ccc(F)cc3)OC[C@@H]2C)cc1 | . | . | . | . | i | . | . | .
Cc1ccc(-c2ccc(/C=C3\SC(N4CCOCC4)=NC3=O)o2)cc1 | 47.5* | -5.3 | 5.8 | -20.1 | ? | 4.1 | 52.2* | 62.5*
CCNC(=O)C1(C)CCCN(C(=O)c2cccnc2Oc2ccccc2)C1 (stereo not given) | . | . | . | . | i | . | . | .
CC1(C(=O)NC2CCc3ccccc32)CCN1CCc1ccccc1 (stereo not given) | . | . | . | . | i | . | . | .
Cc1ccc(-n2nc3c(N4CCC(C(=O)N5CCC(C(N)=O)CC5)CC4)nnc(C)c3c2C)cc1 | 35.0* | -0.4 | 4.1 | -0.3 | i | 6.0 | 39.6* | 48.0*
N=c1oc2cc(O)ccc2cc1C(=O)Nc1nc2ccccc2s1 | 65.3* | -6.3 | 2.4 | -13.8 | i | 40.1 | 69.9* | 74.6*
Cc1ccc(C(=O)O)cc1-c1ccc(/C=C2/NC(=O)N(c3ccccc3)C2=O)o1 | 3.2 | 1.1 | -5.0 | -14.4 | i | 0.9 | . | .
O=C(NN1C(=O)/C(=C/C=C/c2ccco2)SC1=S)c1ccccc1O | 70.9* | -1.3 | -3.5 | -14.6 | i | 1.7 | 49.5* | 49.5*
O=C1N/C(=C/c2ccc(N3CCOCC3)o2)C(=O)N1c1ccccc1 | 70.0* | -4.2 | 8.8 | 56.4* | ? | -0.4 | 149.5* | 148.4*
CCOC(=O)CC1Sc2ccccc2NC1=O (stereo not given) | -4.0 | 1.3 | 0.9 | 1.4 | i | 2.5 | . | .
O=C(O)c1ccccc1-c1ccccc1C(=O)NCc1ccccc1Cl | -1.0 | 4.0 | -2.7 | 14.3 | i | 0.7 | . | .
Cc1cc(C(C)(C)C)oc1C(=O)N(CC(=O)NC1CCCC1)Cc1ccccc1 | -1.4 | 3.2 | -1.2 | -18.2 | i | 11.1 | . | .
Cc1ccc(/C=C2/NC(=O)N(Cc3ccccc3F)C2=O)s1 | 68.8* | 0.5 | 0.9 | -35.2 | + | 5.9 | 85.5* | 86.4*
O=C1C2C3C=CC(C3)C2C(=O)N1CC1CCCO1 (stereo not given) | -1.5 | -5.0 | 0.2 | 12.7 | i | -2.3 | . | .
Nc1ccccc1C=C1Cc2ccccc2C1=O | . | -3.7 | . | -20.2 | i | 13.3 | . | .
SMILES | TPT1 inhibitor | IDE cell activ | IDE inh | CRFBP-R2 block | Myeloid diff 2 | CRFBP-R2 agonist | caTPT1 confirm | RNase T1 inh
O=C(CN1CCCCC1)Nc1nnc(-c2ccccc2)s1 | -4.5 | -1.0 | -1.9 | -22.4 | i | 13.2 | . | .
O=c1c2ccccc2nc2c3ccccc3c(NCCN3CCOCC3)nn12 | -0.2 | . | -2.2 | . | . | . | . | .
O=C(Nc1sccc1C(=O)N1CCOCC1)c1cccnc1 | 4.6 | -1.3 | -2.6 | -2.5 | i | 1.8 | . | .
CCN(CC)c1ccc(/C=N/N2C(=O)c3ccccc3C2=O)c(O)c1 | 45.4* | -0.2 | 2.6 | -13.3 | i | 23.0 | 9.9 | 12.4
O=C(O)c1ccccc1N/N=C\c1ccnc2ccccc12 | 24.3* | -5.0 | 1.0 | 15.4 | i | 1.8 | 17.6 | 29.9*
CCOc1ccc(OCCCCNCCN)cc1 | 0.6 | . | 1.1 | . | . | . | . | .
CCN(CC)c1ccc(/C=N/OCC(=O)Nc2cccc(C)c2)cc1 | 33.9* | 2.1 | 3.8 | 4.2 | i | 10.9 | 43.4* | 56.1*
C#CCOCCOCCOCCNc1nc(N2CCN(C(=O)CCCCCCCCCCNC(=O)Cn3cc(C[C@@H](C)O)nn3)CC2)nc(N2CCN(C(=O)CCCCCCCCCCNC(=O)Cn3cc(C[C@@H](C)O)nn3)CC2)n1 | -2.7 | -2.0 | -2.6 | -2.0 | i | 3.0 | . | .
O=C(N/C=C/c1ccco1)Nc1cccc(Cl)c1 | 34.3* | . | -2.5 | -5.1 | i | 1.7 | 5.0 | 13.1
Cc1cc(C)cc(N=Cc2[nH]c3ccc(Br)c(Cl)c3c2O)c1 | 120.5* | -51.0 | 8.6 | -151.0 | i | 197.0* | 110.6* | 111.0*
Cc1nc(NC(=O)CCN2C(=O)C3CC=CCC3C2=O)sc1C (stereo not given) | -2.0 | 5.7 | 4.1 | -1.1 | i | 0.7 | . | .
CC(=O)Nc1ccc(S(=O)(=O)Nc2nc3ccccc3nc2Nc2ccc(O)c(C(=O)O)c2)cc1 | 43.4* | 4.8 | 2.7 | -2.5 | i | 8.4 | 24.1* | 32.8*
COc1ccccc1NC(=O)CSc1nc(N)c(C#N)cc1C#N | 32.2* | . | -5.5 | -33.0 | i | 7.7 | 38.7* | 50.2*
Cc1ccc(NC(=O)Cn2cnc3c(NCc4ccccc4)ncnc32)cc1C | . | 2.2 | . | 0.6 | i | -2.0 | . | .
CC(=O)Nc1ccc(S(=O)(=O)NCc2nc(-c3cccc(C)c3)no2)cc1 | 41.3* | 1.9 | -2.3 | 3.6 | i | 2.5 | 72.7* | 80.0*
CCCCCCCC/C=C\CCCCCCCC(=O)O | 0.4 | -0.1 | -0.7 | 33.7 | i | 6.8 | . | .
